High-throughput results deposited in PubChem by National Center for Advancing Translational Sciences (NCATS).
POLB inh: inhibitors of human DNA polymerase beta. P06746. Pol beta primer extension/strand displacement, fluorescence kinetic. Potency, µM (series often up to 114 µM), without a hit: at the top dose activity change, negative = inhibition, most hits filed as inhibitors. actives 1.3% (n = 340,000); further: on the % scale 0 is the no-effect control and ±100 the full control effect
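Enzyme-only controls used 10 nM Pol beta; buffer lacking enzyme served as negative control. Compound preincubated 15 min, then 50 nM substrate added; 0 and 10 min reads at room temperature.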
Pol iota inh: DNA polymerase iota (human) inhibition | Q9UNA4 | Pol iota fluorescent replication assay, 10 min | actives 1% (n = 390,000) | Potency, µM (titrated, usually from 115 µM), without a hit: top-dose activity, negative = inhibition, hits mostly inhibitors
Target sequence (Q9UNA4 whole entry, looked up): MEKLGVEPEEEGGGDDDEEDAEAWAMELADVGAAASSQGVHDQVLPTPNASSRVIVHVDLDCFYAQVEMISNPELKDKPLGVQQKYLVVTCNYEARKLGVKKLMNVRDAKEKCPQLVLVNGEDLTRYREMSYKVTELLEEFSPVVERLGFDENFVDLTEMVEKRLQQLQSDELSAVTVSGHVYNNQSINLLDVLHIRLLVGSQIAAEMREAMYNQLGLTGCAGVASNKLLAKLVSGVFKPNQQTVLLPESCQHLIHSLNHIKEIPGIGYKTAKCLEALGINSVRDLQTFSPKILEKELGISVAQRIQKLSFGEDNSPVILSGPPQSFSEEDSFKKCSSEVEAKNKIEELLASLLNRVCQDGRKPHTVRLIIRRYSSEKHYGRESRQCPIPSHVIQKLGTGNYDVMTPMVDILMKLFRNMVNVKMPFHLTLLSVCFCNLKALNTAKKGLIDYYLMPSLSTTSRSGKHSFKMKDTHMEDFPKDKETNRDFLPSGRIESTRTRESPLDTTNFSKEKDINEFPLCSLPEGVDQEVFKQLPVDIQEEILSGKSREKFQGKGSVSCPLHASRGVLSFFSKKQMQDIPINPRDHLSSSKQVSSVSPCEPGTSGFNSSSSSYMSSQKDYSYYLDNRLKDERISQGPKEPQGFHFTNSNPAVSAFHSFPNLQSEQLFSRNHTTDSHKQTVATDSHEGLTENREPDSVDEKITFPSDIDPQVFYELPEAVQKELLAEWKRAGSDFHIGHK
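Pol iota at 10 nM preincubated 15 min with compounds at room temperature; reaction started with fluorescent substrate, 50 nM final. Fluorescence read kinetically at 0 and 10 min; buffer-only wells as negative control.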
L3MBTL1 block: inhibitors of human L3MBTL1 | Q9Y468 | AlphaScreen L3MBTL1–H3K9me1 peptide binding | Potency, µM (titrated, usually from 57.1 µM), for inactives: at the highest dose activity, negative = inhibition, usual class: inhibitors | actives 0.66% (n = 230,000) | AID 485360; further: on the % scale 0 is the no-effect control and ±100 the full control effect; nearly all actives have a fitted effect of over 60% in size
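AlphaScreen assay: L3MBTL1 (50 nM final) was preincubated 30 min at room temperature with biotinylated H3(1-15)K9me1 peptide (75 nM final), then 30 min with library compounds; streptavidin donor and nickel chelate acceptor beads (10 ug/mL final) added, 30 min dark.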
POLK inh: DNA polymerase kappa (human) inhibition; Q9UBT6; purified Pol kappa, fluorescent DNA synthesis assay, 10 min; Potency, µM (highest dose often 107 µM), for the others: at the highest dose activity, negative = inhibition, hits mostly inhibitors; actives 0.53% (n = 400,000); AID 588579; further: on the % scale 0 is the no-effect control and ±100 the full control effect
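Kinetic fluorescence readout at 0 and 10 min followed reaction start with substrate at 50 nM final. Beforehand, enzyme (10 nM Pol kappa) stood 15 min with compound at room temperature; buffer-only wells were negative controls.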
Pol eta inh: blocks human DNA polymerase eta activity; actives 1.2% (n = 390,000); Potency, µM (series often up to 114 µM), inactives show top-dose activity change, negative = inhibition, usual class: inhibitors; recombinant Pol eta, fluorescent DNA replication assay; Q9Y253; further: on the % scale 0 is the no-effect control and ±100 the full control effect
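Pol eta at 10 nM preincubated with compounds 15 min at room temperature; reaction started with fluorescent substrate (50 nM final) and read kinetically at 0 and 10 min.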
Starred values were filed as active, the others as inactive; u = inconclusive; x = no result shown; [ ] = dose if it differs, or a comment. Compounds with a hit are over-represented: about 2.4% of the library has one in this group of screens. The call rests on the fitted dose curve; in most records, active means well fitted curve in the direction sought with a large enough effect; inconclusive means small, poorly fitted or top-dose-only effect, or another doubt; inactive means no such curve, though single readings can be large; an effect the other way counts as inactive or inconclusive. Potency means the concentration at half of the fitted maximal effect.

SMILES	POLB inh	Pol iota inh	L3MBTL1 block	POLK inh	Pol eta inh
Cc1ccc(S(=O)(=O)NN2C(=O)/C(=C/c3ccc(C(=O)O)cc3)SC2=S)cc1	16%	13µM*	x	u	-23%
Cc1c(NC(=S)N/N=C/c2cc([N+](=O)[O-])ccc2O)c(=O)n(-c2ccccc2)n1C	-7%	-28%	32µM*	2%	-20%
C=C1C[C@@]23C[C@@]1(O)CC[C@@H]2[C@]12C=C[C@@H](O)[C@](C)(C(=O)O1)[C@@H]2[C@@H]3C(=O)O	x	x	x	-3%[19.4 µM]	x
O=S(=O)(Cc1cc(NCc2ccccc2)nc(-c2ccncc2)n1)c1ccccc1	79µM*	89%	42%	-2%	-9%
COc1ccc(/C=C/C(=O)O)cc1S(=O)(=O)N1CCC(C)CC1	3%	-6%	u	-27%	79µM*
CCOC(=O)CN(Cc1cc(OC)cc(N(C)C)c1OC)C(=O)C1CC(CO[Si](C)(C)C(C)(C)C)=CN1C(=O)OC(C)(C)C (configuration not stated)	x	-18%	x	-3%	x
O=C(CSc1ncnc2c1oc1ccccc12)NCc1ccco1	32µM*	u	u	-15%	-16%
Cc1ccc(-c2cn3cccnc3n2)cc1NC(=O)Nc1ccc(F)cc1	-1%	25%	x	4%	-10%
O=[N+]([O-])c1ccc(O/N=[N+](\[O-])N2CCCCC2)c([N+](=O)[O-])c1	x	35%	x	-22%	x
CCOC(=O)c1ccc(CC(=O)c2oc3cc(O)ccc3c2C)o1	3%	57%	-11%	-19%	-5%
NC(=O)c1c(NC(=O)COC(=O)c2ccc(O)c(Cl)c2)sc2c1CCCC2	x	u	u	-25%	50µM*
CCOc1ccc(NC(=O)c2c(NCc3cccnc3)sc3c2CCCC3)cc1	-9%	17%	x	-8%[60.1 µM]	-22%
Oc1ccc(/C=N/N2CCCCC2)c(O)c1O	35µM*	u	x	u	-20%
CC(=O)Nc1ccc(/C=C/C(=O)c2ccc(-n3nncc3-c3ccccc3)cc2)cc1	x	u	x	-17%	x
COC(=O)N/N=C/c1ccc(OC(=O)/C=C/c2ccco2)cc1	11µM*	35µM*	-9%	u	u
CN1CCc2c(sc3nc(SCC(=O)NCc4ccco4)n(-c4ccccc4)c(=O)c23)C1	-1%	-17%	x	0%	-31%
CCOC(=O)c1ccc(NC(=O)CC2Nc3cccc4cccc(c34)NC2=O)cc1 (configuration not stated)	-3%	3.5µM*	x	14µM*	-20%
Cc1sc2ncnc(NCc3ccco3)c2c1C	45µM*	u	-21%	-28%	u
CCNC(=O)COc1ccc(/C=N/NC(=O)c2cccnc2)cc1OC	45%	-1%	0%[11.4 µM]	0%	1%
Clc1cccc(-c2ccc(CNCc3ccccn3)o2)c1	10%	1%	22µM*	-9%	u
CC[C@]12c3[nH]c4cc(CCC(=O)N(C)C)ccc4c3CCN1C(=O)[C@@H](CC(=O)NCCC1=CCCCC1)C[C@@H]2C(=O)N1CCN(C(=O)c2ccco2)CC1	x	40%	9%	5%	-17%
O=C(N/N=C/c1ccoc1)c1ccccc1	20µM*	u	x	-38%	u
CCn1c(SCC(=O)O)nnc1-c1cc2c(C)nn(-c3ccccc3)c2s1	10%	2%	-4%	-2%	-7%
Cc1c(C(=O)O)cccc1-c1ccc(/C=C2/NC(=O)N(c3ccccc3)C2=O)o1	18µM*	u	-28%	u	22µM*
CC1(C)C(=O)Nc2ccccc2N1C(=O)COc1ccccc1C#N	x	35µM*	u	u	u
SMILES	POLB inh	Pol iota inh	L3MBTL1 block	POLK inh	Pol eta inh
Cc1ccc(-c2cc(C(=O)Nc3ccc(S(=O)(=O)Nc4onc(C)c4C)cc3)c3ccccc3n2)cc1	u	43%	-3%	-10%	89µM*
CCN(CC)c1ccc(C(=C2C=CC(=[N+](CC)CC)C=C2)c2ccccc2)cc1	x	8%	x	-3%	-10%
Cc1ccc(C)c(CNC(=O)c2cnc3sc(N4CCCC4)nn3c2=O)c1	-22%	25%	x	-5%	-2%
CC/C(=C\c1ccccc1)c1cccc2oc3ccccc3c12	x	23%	x	2%	x
CCOC(=O)c1ccccc1NC(=O)c1cc2c(s1)-c1ccccc1SC2	-7%	13%	x	-3%	-18%
COc1cc(C(c2c(C)[nH][nH]c2=O)c2c(C)[nH][nH]c2=O)ccc1OS(=O)(=O)c1ccc(C)cc1	-10%	3.5µM*	x	-7%	-3%
